What all share (assay): log2 fold change, soluble protein after heating vs DMSO (PISA); higher = thermal stabilisation; K562 lysate, 10 uM; active = over 0.2 and 3.5 SD of the protein, either way, in both replicates (recomputed)
Compound in one experiment: Cc1cn(-c2cc(NC(=O)c3ccc(C)c(Nc4nccc(-c5cccnc5)n4)c3)cc(C(F)(F)F)c2)cn1 [nilotinib]
Summed up: (§1)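 Log-two fold change in thermal stability relative to solvent controls is reported from duplicates. For each sample, crude K562 extract from dounce-homogenised pellets in PBS pH 7.4 with 1 mM MgCl2, at 1 mg/mL protein, was treated with 10 μM compound for 30 min. Aliquots heated for 3 min across 48°C-58°C were pooled, brought to 0.5% NP-40 at 4°C and cleared at 21,000xg for 90 min. The supernatant was quantified by TMTpro 16plex LC-MS/MS with channel sums equalised.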

Compound in experiment [1]: Cc1nc(Nc2n[nH]c3c2CN(C(=O)N[C@H](CN(C)C)c2ccccc2)C3(C)C)c2sccc2n1
Summed up:
as §1

Compound in another experiment: Cc1nc(Nc2ncc(C(=O)Nc3c(C)cccc3Cl)s2)cc(N2CCN(CCO)CC2)n1 [dasatinib]
Summed up:
as §1

Compound in experiment [2]: Cc1ncc(-c2ccnc(Nc3ccc(S(C)(=O)=O)cc3)n2)n1C(C)C
A digest of the protocol:
as §1

Compound in experiment [3]: Cn1cc(-c2ccc3c(c2)CCN3C(=O)Cc2cccc(C(F)(F)F)c2)c2c(N)ncnc21
Summed up: as §1

Compound in a further experiment: Cn1cc(CNCC2CCN(c3ncc(C(=O)NO)cn3)CC2)c2ccccc21 [quisinostat]
A digest of the protocol: as §1

Compound in another experiment: Cn1cncc1[C@@](N)(c1ccc(Cl)cc1)c1ccc2c(c1)c(-c1cccc(Cl)c1)cc(=O)n2C [tipifarnib]
A digest of the protocol: as §1

Compound in experiment [4]: NC(=O)Nc1cc(-c2cccc(F)c2)sc1C(=O)N[C@H]1CCCNC1
A digest of the protocol: as §1

Compound in experiment [5]: NC(=O)c1cnc(N[C@@H]2CCCC[C@@H]2N)nc1Nc1cccc(-n2nccn2)c1
A digest of the protocol:
as §1

Compound in experiment [6]: NC1(c2ccc(-c3nc4ccn5c(=O)[nH]nc5c4cc3-c3ccccc3)cc2)CCC1
A digest of the protocol: as §1

The full data set covers some 8,800 targets. This sample favours those with a hit. About 0.5% of all pairs of compound and target were hits. A number with no mark means an inactive call.

Chain of UniProt P60981 (P60981 whole entry, looked up): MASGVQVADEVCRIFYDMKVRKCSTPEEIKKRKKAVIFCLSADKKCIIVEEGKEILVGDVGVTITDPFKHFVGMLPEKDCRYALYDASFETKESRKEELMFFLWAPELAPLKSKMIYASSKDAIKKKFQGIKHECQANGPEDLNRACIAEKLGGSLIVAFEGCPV
Chain of UniProt Q8NFI3 (Q8NFI3 whole entry, looked up): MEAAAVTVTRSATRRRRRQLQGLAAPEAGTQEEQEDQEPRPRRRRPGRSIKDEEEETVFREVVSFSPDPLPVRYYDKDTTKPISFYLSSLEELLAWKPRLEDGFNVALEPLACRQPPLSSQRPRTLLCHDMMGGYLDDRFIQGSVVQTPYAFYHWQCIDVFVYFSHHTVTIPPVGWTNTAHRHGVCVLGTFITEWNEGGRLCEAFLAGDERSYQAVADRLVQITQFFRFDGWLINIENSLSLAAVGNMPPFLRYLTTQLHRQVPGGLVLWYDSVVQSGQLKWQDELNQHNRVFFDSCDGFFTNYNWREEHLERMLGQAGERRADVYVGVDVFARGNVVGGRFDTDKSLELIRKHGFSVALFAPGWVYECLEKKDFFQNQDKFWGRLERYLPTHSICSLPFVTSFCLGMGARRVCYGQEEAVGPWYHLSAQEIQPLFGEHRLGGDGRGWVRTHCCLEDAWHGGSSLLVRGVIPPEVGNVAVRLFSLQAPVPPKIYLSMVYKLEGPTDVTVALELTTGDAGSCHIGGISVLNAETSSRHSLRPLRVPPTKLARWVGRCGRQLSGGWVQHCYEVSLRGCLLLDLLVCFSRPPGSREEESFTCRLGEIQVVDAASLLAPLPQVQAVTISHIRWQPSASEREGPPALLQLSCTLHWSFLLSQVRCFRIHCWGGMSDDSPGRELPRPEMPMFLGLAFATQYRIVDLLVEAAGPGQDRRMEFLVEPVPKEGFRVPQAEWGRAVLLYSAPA
Chain of UniProt O95571 (O95571 whole entry, looked up): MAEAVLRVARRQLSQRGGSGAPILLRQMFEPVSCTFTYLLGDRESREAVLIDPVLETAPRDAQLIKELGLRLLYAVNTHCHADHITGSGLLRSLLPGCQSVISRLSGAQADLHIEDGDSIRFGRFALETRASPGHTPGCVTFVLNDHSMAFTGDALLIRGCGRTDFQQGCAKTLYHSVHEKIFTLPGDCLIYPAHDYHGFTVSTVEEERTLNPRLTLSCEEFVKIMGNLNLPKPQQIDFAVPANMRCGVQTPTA
Chain of UniProt Q6P2E9 (Q6P2E9 whole entry, looked up): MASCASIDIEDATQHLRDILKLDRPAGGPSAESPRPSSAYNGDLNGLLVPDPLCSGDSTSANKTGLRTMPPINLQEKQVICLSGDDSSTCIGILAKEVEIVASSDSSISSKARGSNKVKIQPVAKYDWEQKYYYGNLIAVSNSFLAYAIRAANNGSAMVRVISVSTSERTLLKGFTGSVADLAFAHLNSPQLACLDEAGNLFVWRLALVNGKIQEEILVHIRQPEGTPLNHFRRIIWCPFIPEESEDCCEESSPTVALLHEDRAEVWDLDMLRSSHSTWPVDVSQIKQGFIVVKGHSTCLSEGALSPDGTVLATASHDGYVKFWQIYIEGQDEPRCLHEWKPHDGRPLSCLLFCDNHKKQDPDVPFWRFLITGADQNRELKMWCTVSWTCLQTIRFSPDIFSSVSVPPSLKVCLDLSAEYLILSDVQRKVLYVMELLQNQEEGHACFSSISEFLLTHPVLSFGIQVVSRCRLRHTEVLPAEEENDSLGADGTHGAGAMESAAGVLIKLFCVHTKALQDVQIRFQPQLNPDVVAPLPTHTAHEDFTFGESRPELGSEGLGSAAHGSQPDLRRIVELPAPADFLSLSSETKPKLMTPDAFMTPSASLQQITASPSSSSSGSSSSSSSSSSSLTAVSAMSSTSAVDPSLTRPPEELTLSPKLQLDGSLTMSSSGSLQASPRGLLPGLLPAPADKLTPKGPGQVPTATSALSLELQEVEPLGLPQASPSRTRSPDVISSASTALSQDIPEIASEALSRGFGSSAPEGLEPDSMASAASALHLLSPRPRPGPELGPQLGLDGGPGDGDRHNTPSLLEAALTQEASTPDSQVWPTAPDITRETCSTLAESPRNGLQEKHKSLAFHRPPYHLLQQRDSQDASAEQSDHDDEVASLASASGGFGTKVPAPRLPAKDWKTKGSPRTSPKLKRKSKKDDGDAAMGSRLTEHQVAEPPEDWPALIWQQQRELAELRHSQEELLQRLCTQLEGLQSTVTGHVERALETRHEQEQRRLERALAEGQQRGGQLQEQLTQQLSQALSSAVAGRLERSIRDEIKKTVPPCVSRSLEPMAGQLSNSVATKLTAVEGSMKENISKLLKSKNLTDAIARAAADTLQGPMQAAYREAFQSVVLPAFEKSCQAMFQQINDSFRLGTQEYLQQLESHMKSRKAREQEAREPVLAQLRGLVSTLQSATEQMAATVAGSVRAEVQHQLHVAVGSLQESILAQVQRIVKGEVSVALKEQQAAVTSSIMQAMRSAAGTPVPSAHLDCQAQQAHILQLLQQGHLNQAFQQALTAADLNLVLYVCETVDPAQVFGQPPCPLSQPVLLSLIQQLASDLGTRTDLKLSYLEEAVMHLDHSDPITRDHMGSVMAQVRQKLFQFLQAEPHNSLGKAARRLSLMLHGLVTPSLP
Chain of UniProt Q6P4F2 (Q6P4F2 whole entry, looked up): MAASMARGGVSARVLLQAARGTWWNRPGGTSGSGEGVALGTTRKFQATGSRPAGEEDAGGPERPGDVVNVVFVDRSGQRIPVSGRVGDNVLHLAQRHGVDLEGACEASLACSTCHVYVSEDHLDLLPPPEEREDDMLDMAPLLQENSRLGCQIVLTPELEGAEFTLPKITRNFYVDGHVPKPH
Chain of UniProt Q8N9F7 (Q8N9F7 whole entry, looked up): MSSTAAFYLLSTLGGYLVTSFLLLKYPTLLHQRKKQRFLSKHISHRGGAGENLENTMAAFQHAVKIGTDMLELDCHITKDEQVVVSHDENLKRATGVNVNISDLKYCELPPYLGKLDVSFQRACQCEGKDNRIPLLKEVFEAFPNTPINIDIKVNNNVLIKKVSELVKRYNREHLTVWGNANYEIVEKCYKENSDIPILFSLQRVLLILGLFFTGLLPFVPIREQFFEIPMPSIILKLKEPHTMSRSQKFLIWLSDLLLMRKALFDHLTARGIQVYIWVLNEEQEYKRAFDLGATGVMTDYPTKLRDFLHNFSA
Chain of UniProt Q9NYY8 (Q9NYY8 whole entry, looked up): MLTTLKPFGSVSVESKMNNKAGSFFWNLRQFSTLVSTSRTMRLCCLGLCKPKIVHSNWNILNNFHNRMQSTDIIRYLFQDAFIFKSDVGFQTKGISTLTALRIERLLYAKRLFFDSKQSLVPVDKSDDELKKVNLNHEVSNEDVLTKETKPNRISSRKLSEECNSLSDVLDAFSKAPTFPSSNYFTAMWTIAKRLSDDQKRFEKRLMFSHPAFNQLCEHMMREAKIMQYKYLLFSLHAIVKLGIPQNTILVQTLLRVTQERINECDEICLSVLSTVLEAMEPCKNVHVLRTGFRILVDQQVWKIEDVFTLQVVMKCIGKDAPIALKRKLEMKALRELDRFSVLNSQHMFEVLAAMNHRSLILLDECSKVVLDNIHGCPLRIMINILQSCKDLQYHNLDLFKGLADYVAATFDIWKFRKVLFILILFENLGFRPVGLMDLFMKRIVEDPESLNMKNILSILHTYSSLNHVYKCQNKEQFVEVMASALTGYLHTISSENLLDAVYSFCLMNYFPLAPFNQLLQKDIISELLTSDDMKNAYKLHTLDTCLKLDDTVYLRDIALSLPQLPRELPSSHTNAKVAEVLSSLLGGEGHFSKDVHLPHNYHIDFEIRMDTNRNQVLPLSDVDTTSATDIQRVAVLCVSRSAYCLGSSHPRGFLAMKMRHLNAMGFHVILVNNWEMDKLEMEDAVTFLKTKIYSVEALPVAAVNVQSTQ
Chain of UniProt Q06210 (Q06210 whole entry, looked up): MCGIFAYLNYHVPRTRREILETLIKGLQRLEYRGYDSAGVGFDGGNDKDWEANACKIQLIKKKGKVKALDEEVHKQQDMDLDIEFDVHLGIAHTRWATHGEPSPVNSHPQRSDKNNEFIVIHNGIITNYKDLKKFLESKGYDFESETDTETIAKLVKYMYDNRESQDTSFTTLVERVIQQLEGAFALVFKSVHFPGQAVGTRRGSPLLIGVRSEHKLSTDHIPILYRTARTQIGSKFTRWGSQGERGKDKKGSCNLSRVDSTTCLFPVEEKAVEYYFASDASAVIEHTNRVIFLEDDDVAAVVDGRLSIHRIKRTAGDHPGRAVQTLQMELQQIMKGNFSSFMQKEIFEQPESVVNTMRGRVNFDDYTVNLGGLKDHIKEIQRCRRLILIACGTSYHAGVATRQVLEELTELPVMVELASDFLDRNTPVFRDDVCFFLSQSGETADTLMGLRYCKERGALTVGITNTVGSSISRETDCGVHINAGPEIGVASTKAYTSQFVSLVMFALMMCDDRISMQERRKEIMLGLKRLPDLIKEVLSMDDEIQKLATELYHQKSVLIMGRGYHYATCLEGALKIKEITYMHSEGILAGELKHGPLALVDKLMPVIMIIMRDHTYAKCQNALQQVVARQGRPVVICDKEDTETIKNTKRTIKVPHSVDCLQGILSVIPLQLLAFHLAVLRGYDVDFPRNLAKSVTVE
Chain of UniProt Q9Y5Q0 (Q9Y5Q0 whole entry, looked up): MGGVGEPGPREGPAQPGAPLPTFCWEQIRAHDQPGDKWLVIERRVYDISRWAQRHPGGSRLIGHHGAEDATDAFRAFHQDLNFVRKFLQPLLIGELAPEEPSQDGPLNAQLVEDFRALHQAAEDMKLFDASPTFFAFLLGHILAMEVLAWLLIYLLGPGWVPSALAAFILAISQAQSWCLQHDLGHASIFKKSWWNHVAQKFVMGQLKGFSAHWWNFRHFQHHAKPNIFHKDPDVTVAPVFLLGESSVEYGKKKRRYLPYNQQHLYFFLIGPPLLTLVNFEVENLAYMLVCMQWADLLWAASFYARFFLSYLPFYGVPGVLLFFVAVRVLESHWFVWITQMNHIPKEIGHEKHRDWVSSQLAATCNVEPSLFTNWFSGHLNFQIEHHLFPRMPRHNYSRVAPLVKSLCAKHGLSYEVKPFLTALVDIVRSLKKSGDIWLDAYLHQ

For DYNC1I2 isoform 5 (UniProt Q13409), the log2 fold change with nilotinib is 0.029; in experiment [1], 0.016; in the experiment with dasatinib, 0.008; in experiment [2] it was -0.003; in [3] it was 0.001; with quisinostat, 0.023. Moreover, the log2 fold change was -0.011 in the experiment with tipifarnib, -0.014 in experiment [4], -0.008 in experiment [5] and -0.01 in experiment [6].

In the case of FDX2 (UniProt Q6P4F2), the log2 fold change with nilotinib is 0.135; in experiment [1] it was -0.025; with dasatinib it was 0.058; in [2], -0.067; in [3], -0.006; with quisinostat it was -0.068. The log2 fold change with tipifarnib was 0.096; in experiment [4], 0.05; in experiment [5], -0.068; in [6], 0.052.

In the case of ENGASE (UniProt Q8NFI3), the log2 fold change is 0.02 in the experiment with nilotinib; -0.083 in experiment [1]; 0.029 with dasatinib; -0.034 in experiment [2]; 0.028 in [3]; 0.009 with quisinostat. Also, the log2 fold change with tipifarnib is 0.043; in [4], -0.04; in [5], 0.011; in experiment [6] it was -0.025.

Turning to ETHE1 (UniProt O95571), the log2 fold change with nilotinib is 0.25 (active); in experiment [1] it was -0.124; with dasatinib, -0.037; in experiment [2], 0.095; in [3], -0.046; with quisinostat, -0.015. Also, the log2 fold change was -0.181 with tipifarnib, 0.055 in experiment [4], 0 in experiment [5] and -0.002 in experiment [6].

Regarding GFPT1 (UniProt Q06210), the log2 fold change with nilotinib is 0.003; in experiment [1] it was -0.009; with dasatinib it was -0.013; in experiment [2], 0.008; in experiment [3], 0.002; in the experiment with quisinostat, -0.031. In addition, the log2 fold change in the experiment with tipifarnib is -0.006; in experiment [4], 0.027; in experiment [5], -0.003; in experiment [6], -0.025.

For the target GDPD1 (UniProt Q8N9F7), the log2 fold change in the experiment with nilotinib is -0.047; in [1] it was 0.011; with dasatinib it was 0.026; in experiment [2], 0.011; in experiment [3] it was -0.05; in the experiment with quisinostat, -0.056. Further, the log2 fold change in the experiment with tipifarnib is 0.024; in experiment [4], -0.02; in experiment [5], 0.053; in experiment [6], -0.017.

In the case of DSTN (UniProt P60981), the log2 fold change with nilotinib is 0.01; in [1], 0.012; in the experiment with dasatinib, -0.013; in experiment [2], 0.009; in [3] it was 0.034; in the experiment with quisinostat, 0.045. For the same target, the log2 fold change with tipifarnib was -0.005; in experiment [4], -0.022; in [5], 0.022; in [6] it was -0.008.

Take FOXJ3 (UniProt Q9UPW0): the log2 fold change in the experiment with nilotinib is 0.156; in experiment [1], -0.053; in the experiment with dasatinib, -0.013; in experiment [2], -0.008; in experiment [3], -0.063; with quisinostat, -0.055. Moreover, the log2 fold change was -0.017 in the experiment with tipifarnib, 0.042 in experiment [4], 0.017 in experiment [5] and -0.115 in experiment [6].

Consider FCHO1 (UniProt O14526), for which the log2 fold change with nilotinib was 0.007; in experiment [1] it was -0.02; with dasatinib, -0.022; in [2], 0.035; in [3] it was 0.02; with quisinostat it was 0.013. Besides, the log2 fold change in the experiment with tipifarnib is -0.025; in experiment [4], 0.063; in experiment [5] it was 0.006; in experiment [6], 0.007.

In the case of EDC3 (UniProt Q96F86), the log2 fold change was 0.045 with nilotinib; 0.016 in experiment [1]; -0.022 with dasatinib; -0.031 in experiment [2]; 0.004 in experiment [3]; -0.006 in the experiment with quisinostat. In addition, the log2 fold change in the experiment with tipifarnib is -0.069; in [4] it was -0.019; in experiment [5], -0.014; in experiment [6] it was 0.017.

As to FADS3 (UniProt Q9Y5Q0), the log2 fold change was -0.091 in the experiment with nilotinib; 0.216 in [1]; 0.102 with dasatinib; 0.166 in experiment [2]; -0.061 in experiment [3]; -0.019 with quisinostat. Moreover, the log2 fold change with tipifarnib was -0.081; in experiment [4], -0.008; in experiment [5], -0.069; in experiment [6], 0.07.

On to ERLIN2 (UniProt O94905), for which the log2 fold change was -0.009 in the experiment with nilotinib; 0.001 in experiment [1]; -0.013 in the experiment with dasatinib; -0.019 in experiment [2]; 0.03 in [3]; 0.021 in the experiment with quisinostat. Besides, the log2 fold change with tipifarnib was 0.012; in experiment [4] it was -0.038; in [5], 0.012; in experiment [6], -0.01.

In the case of FASTKD2 (UniProt Q9NYY8), the log2 fold change with nilotinib is -0.019; in experiment [1], -0.006; in the experiment with dasatinib it was -0.006; in experiment [2], 0.016; in experiment [3], -0.026; with quisinostat, -0.027. Further, the log2 fold change is -0.02 with tipifarnib, 0.049 in [4], 0.027 in [5] and 0.015 in experiment [6].

As to GEMIN5 (UniProt Q8TEQ6), the log2 fold change with nilotinib is -0.003; in [1] it was -0.001; with dasatinib it was -0.046; in [2], 0.001; in [3], 0.037; with quisinostat, -0.102. Further, the log2 fold change with tipifarnib was 0.015; in experiment [4], 0.031; in experiment [5] it was 0.003; in [6], -0.027.

For the target EDC4 (UniProt Q6P2E9), the log2 fold change is 0 with nilotinib; 0.007 in experiment [1]; -0.058 with dasatinib; 0.007 in experiment [2]; -0.002 in [3]; -0.071 in the experiment with quisinostat. Besides, the log2 fold change with tipifarnib is -0.001; in [4], 0.01; in [5], 0.027; in experiment [6], 0.011.

These data come from the supplement of paper PMC10849652.
